Source: PubChem BioAssay AID1159580 (chemical genetic matrix, 2015)
Hit rate of the full screen: of about 5,500 compounds, about 2,000 (36%) were called active. Inconclusive results (about 18%) are left out. No stated cut-off is given here; in the data, active means normalized growth mostly below about 0.91 (no sharp cut-off); inconclusive means no clear call, values can overlap the other calls; inactive means mostly above about 0.92. This is one part of the list.

Test: chemical genetic growth profiling, strain panel (AID 1159580);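 further: tested at 20 µM; growth read once vehicle control cultures reached saturation at 30 °C; 1 = growth at the plate median or of vehicle wells; lower values mean less growth of the strain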
Details: S. cerevisiae deletion strains, growth OD

Measured: normalized growth

COP(=O)(OC)C(O)C(Cl)(Cl)Cl (stereo not drawn)
inactive: locus YHR030C, strain SLT2, hits give low values 0.998 | locus YHR079C, strain IRE1, hits give low values 1.03 | locus YJL095W, strain BCK1, hits give low values 1.01 | locus YJR066W, strain TOR1, hits give low values 0.938 | locus YLR113W, strain HOG1, hits give low values 1 | locus YNL183C, strain NPR1, hits give low values 0.962 | locus YOR231W, strain MKK1, hits give low values 1.03 | locus YPL256C, strain CLN2, hits give low values 0.988
